S1P4 antag: antagonists of human S1P4 receptor | 220,000 compounds, 0.26% hits | inhibition, % at 4.98 µM | O95977 | S1P4-expressing cells, antagonist mode, reporter read-out; in the data active = inhibition above about 29%
KCC2 mod: KCC2 (human) Cl- transport modulation; Q9H2X9; 190,000 compounds, 2.2% hits; B-score of Tl+ flux slope (higher = more flux/activation; lower = inhibition) at 10 µM; KCC2 cells, thallium flux FluoZin-2 fluorescence;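 active = thallium flux slope and its plate-corrected score both differing from the plate sample mean at a set confidence after two filtering rounds, in either direction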;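 also: slope of fluorescence scaled to starting intensity during 10 to 20 s after thallium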
S1P4 ag: agonists of human S1P4 receptor; S1P4-expressing cell line, agonist reporter assay; 220,000 compounds, 0.35% hits; AID 1509; activation, % at 4.98 µM; in the data active = activation above about 11%
S1P3 antagonist: antagonists of human S1P3 receptor. CHO S1P3 NFAT-BLA reporter, FRET fluorescence, antagonist mode. AID 485. inhibition, % at 4.98 µM. Q99500. 170,000 compounds, 0.27% hits;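 active = inhibition above the plate cutoff, the mean inhibition of test wells on that plate plus 3 SD, cut at about 28% in these data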;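 also: cells challenged with S1P at its EC80 of 0.8 µM; blue over green emission ratio from cleaved BLA substrate after 4 h stimulation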
Target sequence (Q99500 whole entry, looked up): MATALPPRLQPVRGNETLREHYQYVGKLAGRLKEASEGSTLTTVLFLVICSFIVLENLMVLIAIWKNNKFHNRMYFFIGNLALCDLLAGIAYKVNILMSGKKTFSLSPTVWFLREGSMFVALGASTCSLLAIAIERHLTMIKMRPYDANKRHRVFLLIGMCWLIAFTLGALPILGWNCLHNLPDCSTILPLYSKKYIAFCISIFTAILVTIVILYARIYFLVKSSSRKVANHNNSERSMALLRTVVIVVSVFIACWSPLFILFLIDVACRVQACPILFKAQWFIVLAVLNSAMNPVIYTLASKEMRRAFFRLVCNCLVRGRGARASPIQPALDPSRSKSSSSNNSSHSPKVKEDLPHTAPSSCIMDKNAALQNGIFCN
ROMK mod: modulators of human ROMK potassium channel; Tet-inducible ROMK, thallium flux fluorescence; actives lie on both sides; 130,000 compounds, 2% hits; AID 1918; B-score at 10 µM; P48048;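 active = signal ratio slope over the read window, or its plate-corrected B-score, at least 3 SD from the plate mean, either direction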;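 also: B-score of the F/F0 ratio slope over 7 to 12 s after thallium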
Target sequence (P48048 whole entry, looked up): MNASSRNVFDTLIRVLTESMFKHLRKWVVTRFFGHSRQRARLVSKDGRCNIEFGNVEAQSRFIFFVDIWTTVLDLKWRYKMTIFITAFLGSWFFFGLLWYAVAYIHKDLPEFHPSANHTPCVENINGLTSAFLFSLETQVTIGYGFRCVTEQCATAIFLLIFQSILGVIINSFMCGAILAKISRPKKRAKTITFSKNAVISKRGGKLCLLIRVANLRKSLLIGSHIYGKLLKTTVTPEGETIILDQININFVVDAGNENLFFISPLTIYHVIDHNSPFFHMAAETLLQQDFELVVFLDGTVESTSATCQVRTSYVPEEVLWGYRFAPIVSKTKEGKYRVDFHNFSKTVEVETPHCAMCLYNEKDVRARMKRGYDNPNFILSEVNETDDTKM
RAM inhibit: inhibitors of the yeast RAM network; S. cerevisiae dse1pr::URA3 reporter, 5-FOA growth OD615, 2 d; analog-sensitive cbk1-as2 kinase mutant strain; inhibition, % at 50 µM; 190,000 compounds, 1.8% hits; AID 868;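 active = inhibition above a set limit, 3 SD over mean compound inhibition, cut at about 8.4% in these data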;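 also: inhibition rescues growth on 5-FOA so higher OD means more RAM inhibition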
KCC2 sec1: confirmation of human KCC2 transport modulators; shares compounds with KCC2 mod; HEK293-KCC2, thallium flux, FluoZin2 fluorescence; active compounds read high; normalised thallium flux (F/F0 slope) at 10 µM; 3,700 compounds, 15% hits; AID 1713;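 active = thallium flux slope above the same plate's solvent-only control mean plus 3 SD; inconclusive = the two replicate wells disagree; inactive = no significant difference from solvent-only control wells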
KCC2 bumet counter: bumetanide-insensitive thallium flux in KCC2 cells with ouabain, counter-screen; shares compounds with KCC2 mod; HEK293-KCC2 + bumetanide/ouabain, thallium flux FluoZin2; active compounds read high; normalized thallium flux at 10 µM; 3,700 compounds, 49% hits; AID 1714;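 active = thallium entry rate above the same plate's blocked-transporter control wells by more than 3 SD; inconclusive = the two repeat wells disagree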;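 also: raw slope of fluorescence over initial fluorescence between 10 and 20 s after thallium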
KCC2 sec2: KCC2 (human) modulation, second secondary assay. 3,700 compounds, 23% hits. HEK293-KCC2, thallium flux FluoZin2 fluorescence; actives lie on both sides; F/F0 rise rate, 10–20 s post-thallium. shares compounds with KCC2 mod. normalized thallium flux at 10 µM;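 active = thallium flux slope more than 3 SD above or below the plate's solvent-only control mean, mostly below; inconclusive = the two repeat wells disagreed; inactive = no significant shift from solvent-only controls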
HEK counter1: acts in parental HEK cells, KCC2 counter-screen; shares compounds with KCC2 mod; HEK293 parental cells, thallium flux FluoZin2, ouabain; baseline-ratio fluorescence slope, 10–20 s after thallium; thallium flux rate (normalised fluorescence) at 10 µM; 3,700 compounds, 46% hits; AID 1716;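 active = thallium flux rate significantly above the same plate's solvent-only control wells, beyond their mean plus 3 SD; inconclusive = the two replicate wells gave conflicting results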
KCC2 retest ouab: KCC2 (human) modulation, ouabain retest; shares compounds with KCC2 mod; raw Tl+ flux slope (below DMSO = inhibition, above = activation) at 10 µM; AID 1717; HEK293-KCC2, thallium flux FluoZin2 fluorescence; bidirectional: low = inhibitor, high = activator; 3,700 compounds, 48% hits;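 active = thallium flux slope beyond 3 SD from same-plate DMSO control mean in most replicates, usually higher, sometimes lower; inconclusive = repeat tests gave conflicting results; inactive = no significant difference from controls in most replicates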;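 also: slope of initial-normalized fluorescence between seconds 10 and 20 after thallium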
HEK counter2: acts in parental HEK cells, second KCC2 counter-screen; shares compounds with KCC2 mod; HEK293 parental, thallium flux FluoZin-2 fluorescence slope; thallium flux slope at 10 µM; 3,700 compounds, 33% hits; AID 1718;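 active = thallium flux slope above the same plate's solvent-control mean plus 3 SD in both duplicate wells; inconclusive = duplicate wells that disagreed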;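 also: run without ouabain in cells lacking the KCC2 cotransporter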
Hits are given with their value; 0 = inactive; ? = inconclusive; - = no result shown. This is a sample that favours compounds with a hit; in the whole collection about 5.1% have one here.

SMILES	S1P4 antag	KCC2 mod	S1P4 ag	S1P3 antagonist	ROMK mod	RAM inhibit	KCC2 sec1	KCC2 bumet counter	KCC2 sec2	HEK counter1	KCC2 retest ouab	HEK counter2
CCCCCCN1C(=O)C(O)=C(C(C)=O)C1c1ccc(Cl)cc1 (stereo unspecified)	0	-3.3	0	0	-	0	0	?	0	0	0.014	0
Cc1ccc(C)c(N(C)C(=O)COc2cc(=O)n(C)c3ccccc23)c1	0	-4.08	0	0	-	0	0	0	0	0	0	0
COc1ccc(NC(=O)c2ccc(Cc3ccc(C)cc3)o2)cc1	0	0	0	-	0	0	-	-	-	-	-	-
CC1(C(=O)OCC(=O)c2c[nH]c3ccccc23)CC1(Cl)Cl (stereo unspecified)	0	-2.5	0	-	0	0	0	0	0	0	0.016	0
O=C(/C=C/c1cccc([N+](=O)[O-])c1)Nc1cccc(NC(=O)c2cccs2)c1	0	-4.6	0	0	-	0	0	?	0.025	0	0.015	0
COC(=O)CCC(=O)NC(=S)Nc1ccc(S(=O)(=O)N2CCCC2)cc1	0	0	0	0	0	0	-	-	-	-	-	-
CCN(CC)c1ccc(/C=N/NC(=S)NCc2ccccc2)cc1	0	0	0	-	-	0	-	-	-	-	-	-
CC(C)CC(CC(C)C)=NNC(=O)c1ccc2c(c1)OCO2	0	3.9	0	0	0	0	0	0	0	0	0	0
CC(=O)N1CCN(Cc2nc3cc(NC(=O)c4ccc(F)cc4)ccc3n2C)CC1	0	0	0	0	0	0	-	-	-	-	-	-
CCOC(=O)Cc1csc(NC(=S)NC(=O)c2ccc([N+](=O)[O-])cc2)n1	0	9.8	0	0	0	0	0.016	0.036	0	0.025	0.041	0
COC(CN1C(=O)C(=O)/C(=C(/O)c2ccccc2)C1c1ccccn1)OC (stereo unspecified)	0	0	0	0	0	0	-	-	-	-	-	-
S=C(NCc1cccs1)Nc1ccc(Br)cc1Cl	0	4.7	0	0	0	0	0	0.0095	0	0.011	0	0.012
c1ccc(-c2noc(-c3ccccc3-c3ccccc3)n2)cc1	0	5.6	0	-	0	0	0	0	0	0	0	0
Cc1nn(-c2ccccc2)nc1C(=O)NNC(=O)c1ccc(C(F)(F)F)cc1	0	22	0	0	0	-	0.023	0.097	0	0.035	0.055	0.017
CCSc1nnc(CSc2ncccn2)n1C	0	-	0	0	-	0	-	-	-	-	-	-
CCOC(=O)NC(=S)Nc1ccc(C(C)(C)C)cc1Br	0	49	0	0	-	-	0	0.046	0.042	0.046	0.052	0.022
COCCn1c(=S)[nH]c2ccc(N(C)C)cc2c1=O	0	3.2	0	0	0	0	0	0.0083	0	0.0095	0	0.012
S=C1NC2(CCCCC2)N=C1c1ccccc1	0	4.7	0	0	0	0	0	0.03	0	0.012	?	0.012
COC(=O)c1ccccc1NC(=S)NC(=O)COc1ccc(C(C)C)cc1	0	9.7	0	0	0	9.2	0	0.017	0	0.019	0.036	0
COc1ccc(NC(=O)CN2CC(c3ccccc3)CC2=O)cc1OC (stereo unspecified)	0	0	0	0	-	0	-	-	-	-	-	-
CC(C)CC(C(=O)OCC(=O)Nc1cccc(Cl)c1)N1C(=O)C2CC=CCC2C1=O (stereo unspecified)	0	0	0	0	-	0	-	-	-	-	-	-
Cc1cc(C)cc(-n2cccc2/C=C2/C(=N)N3C(=NC2=O)SN=C3S(C)(=O)=O)c1	0	0	0	0	0	0	-	-	-	-	-	-
CC(C)(C)C1C/C(=C/c2ccccn2)C(=O)/C(=C/c2ccccn2)C1 (stereo unspecified)	0	-3.4	0	0	0	0	0	0.0094	0	0.0095	0	?
FC(F)(F)c1cccc(NCc2n[nH]c(=S)n2C2CCCCC2)c1	0	5.9	0	0	0	0	0	0.019	0	?	?	0
COC(=O)c1ccccc1NC(=O)C1CC(c2ccccc2O)=NO1 (stereo unspecified)	0	0	0	0	0	0	-	-	-	-	-	-
SMILES	S1P4 antag	KCC2 mod	S1P4 ag	S1P3 antagonist	ROMK mod	RAM inhibit	KCC2 sec1	KCC2 bumet counter	KCC2 sec2	HEK counter1	KCC2 retest ouab	HEK counter2
CCOc1ccc2c(c1)C(=NNC(=O)c1ccncc1)c1cc(OCC)ccc1-2	0	29.8	0	0	0	0	0.0146	0.033	0	0.0179	0.0792	0.0119
CCOC(=O)c1ccc(Oc2nc(NC)nc(OC)n2)cc1	0	-4.2	0	-	0	0	0	0	0	0	0	0
CCOc1ncccc1C(=O)Nc1cccc(Cl)c1Cl	0	0	0	0	0	0	-	-	-	-	-	-
CCN(CC)c1ccc(/C=N/NC(=S)NC)c(O)c1	0	5.1	0	0	0	0	0	0.013	0	?	0	0
COc1cccc(NC(=S)NN=C2CCC(C(C)(C)C)CC2)c1 (stereo unspecified)	0	4.87	0	0	0	0	0	0.00905	0	0.0123	0	0
O=Cc1cn(CC(O)CN2CCCCC2)c2ccccc12 (stereo unspecified)	0	0	0	0	0	0	-	-	-	-	-	-
COC(=O)c1scc(C)c1N1C(=O)c2ccccc2C1=O	0	0	0	0	-	-	-	-	-	-	-	-
CCCCCCN(C(=O)CCCCCN1C(=O)NC(c2ccc(-c3ccccc3)cc2)C(C(=O)OCc2ccccc2)=C1C)C(C(=O)NCCCC)c1ccc(OCC(=O)OC)c(C(=O)OC)c1 (stereo unspecified)	-	0	-	-	-	-	-	-	-	-	-	-
NC(=O)c1ccc(NC(=O)COC(=O)c2cccc(Oc3ccccc3)c2)cc1	0	0	0	0	0	0	-	-	-	-	-	-
O=C(CSc1nnc(COc2cccc3cccnc23)o1)c1ccc(F)cc1	0	-	0	0	0	0	0	0	0	0	0.015	0
COc1cc(NC(=O)c2ccc3c(c2)OCCO3)ccc1NC(=O)c1cccs1	0	0	0	0	0	0	-	-	-	-	-	-
S=c1[nH]nc(-c2ccc(Cl)cc2)n1/N=C/c1cccs1	0	22.5	0	0	-	-	0	0.025	0.0423	0.0305	0.0415	0.0239
Cc1nn(-c2ccccc2)nc1C(=O)NNC(=O)c1cccc2ccccc12	0	69	0	0	0	-	0.024	0.15	0	0.075	0.1	0.024

Bioassay records deposited in PubChem by several laboratories.
